Laboratory results as given in PubChem BioAssay AID1159580 (chemical genetic matrix, 2015).
The campaign covered roughly 5,500 compounds. About 2,000 (36%) were called active. Roughly 18% stayed inconclusive and do not appear here. Rule as the data show it: active = normalized growth mostly below about 0.91 (no sharp cut-off); inconclusive = no clear call, values can overlap the other calls; inactive = mostly above about 0.92. Some of the results follow.

Test: chemical genetic growth profiling, strain panel (AID 1159580);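 also: tested at 20 µM; growth read once vehicle control cultures reached saturation at 30 °C; 1 = growth at the plate median or of vehicle wells; lower values mean less growth of the strain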
Conditions: growth OD

Measured: normalized growth

CC(=O)N[C@@H](CS)C(=O)O
inactive: S. cerevisiae deletion strains, locus YAL013W, strain DEP1, active compounds read low 1 | S. cerevisiae deletion strains, locus YAL021C, strain ccr4, active compounds read low 1.02 | S. cerevisiae deletion strains, locus YAL026C, strain drs2, active compounds read low 1 | S. cerevisiae deletion strains, locus YAL030W, strain snc1, active compounds read low 0.995 | S. cerevisiae deletion strains, locus YBL061C, strain skt5, active compounds read low 1.01 | S. cerevisiae deletion strains, locus YBR009C, strain hhf1, active compounds read low 1 | S. cerevisiae deletion strains, locus YBR021W, strain FUR4, active compounds read low 0.989 | S. cerevisiae deletion strains, locus YBR023C, strain chs3, active compounds read low 0.994 | S. cerevisiae deletion strains, locus YBR171W, strain sec66, active compounds read low 0.991 | S. cerevisiae deletion strains, locus YBR229C, strain ROT2, active compounds read low 1.01 | S. cerevisiae deletion strains, locus YBR231C, strain swc5, active compounds read low 1.01 | S. cerevisiae deletion strains, locus YBR279W, strain paf1, active compounds read low 1.01 | S. cerevisiae deletion strains, locus YCL011C, strain gbp2, active compounds read low 0.997 | S. cerevisiae deletion strains, locus YCL016C, strain dcc1, active compounds read low 0.998 | S. cerevisiae deletion strains, locus YCL029C, strain bik1, active compounds read low 1.03 | S. cerevisiae deletion strains, locus YCL061C, strain MRC1, active compounds read low 0.995 | S. cerevisiae deletion strains, locus YCL069W, strain vba3, active compounds read low 1.01 | S. cerevisiae deletion strains, locus YCR088W, strain abp1, active compounds read low 1 | S. cerevisiae deletion strains, locus YDL005C, strain med2, active compounds read low 0.992 | S. cerevisiae deletion strains, locus YDL035C, strain GPR1, active compounds read low 1 | S. cerevisiae deletion strains, locus YDL040C, strain nat1, active compounds read low 1.01 | S. cerevisiae deletion strains, locus YDL074C, strain BRE1, active compounds read low 1.01 | S. cerevisiae deletion strains, locus YDL101C, strain DUN1, active compounds read low 1.01 | S. cerevisiae deletion strains, locus YDL134C, strain PPH21, active compounds read low 0.997 | S. cerevisiae deletion strains, locus YDL185W, strain tfp1, active compounds read low 1.02 | S. cerevisiae deletion strains, locus YDL192W, strain arf1, active compounds read low 1.01 | S. cerevisiae deletion strains, locus YDR001C, strain nth1, active compounds read low 0.997 | S. cerevisiae deletion strains, locus YDR069C, strain doa4, active compounds read low 1.01 | S. cerevisiae deletion strains, locus YDR101C, strain arx1, active compounds read low 1.01 | S. cerevisiae deletion strains, locus YDR137W, strain rgp1, active compounds read low 1.02 | S. cerevisiae deletion strains, locus YDR159W, strain sac3, active compounds read low 1.01 | S. cerevisiae deletion strains, locus YDR162C, strain NBP2, active compounds read low 1.02 | S. cerevisiae deletion strains, locus YDR195W, strain ref2 0.985 | S. cerevisiae deletion strains, locus YDR297W, strain sur2, active compounds read low 0.99 | S. cerevisiae deletion strains, locus YDR318W, strain mcm21, active compounds read low 1.02 | S. cerevisiae deletion strains, locus YDR334W, strain swr1, active compounds read low 1 | S. cerevisiae deletion strains, locus YDR335W, strain msn5, active compounds read low 1.01 | S. cerevisiae deletion strains, locus YDR388W, active compounds read low 1.02 | S. cerevisiae deletion strains, locus YDR392W, strain spt3, active compounds read low 1.02 | S. cerevisiae deletion strains, locus YDR502C, strain sam2, active compounds read low 1.01 | S. cerevisiae deletion strains, locus YEL003W, strain gim4, active compounds read low 1.01 | S. cerevisiae deletion strains, locus YEL037C, strain rad23, active compounds read low 1 | S. cerevisiae deletion strains, locus YEL061C, strain CIN8 (second series), active compounds read low 0.988 | S. cerevisiae deletion strains, locus YEL061C, strain CIN8, active compounds read low 1.01 | S. cerevisiae deletion strains, locus YER015W, strain faa2, active compounds read low 1 | S. cerevisiae deletion strains, locus YER016W, strain bim1, active compounds read low 0.995 | S. cerevisiae deletion strains, locus YER110C, active compounds read low 1.03 | S. cerevisiae deletion strains, locus YER111C, strain swi4, active compounds read low 0.989 | S. cerevisiae deletion strains, locus YER155C, strain BEM2 (second series), active compounds read low 1.01 | S. cerevisiae deletion strains, locus YER155C, strain BEM2, active compounds read low 1.01 | S. cerevisiae deletion strains, locus YER167W, strain BCK2, active compounds read low 1.01 | S. cerevisiae deletion strains, locus YFR010W, strain ubp6, active compounds read low 0.983 | S. cerevisiae deletion strains, locus YGL078C, strain dbp3, active compounds read low 1.01 | S. cerevisiae deletion strains, locus YGL086W, strain mad1, active compounds read low 1.01 | S. cerevisiae deletion strains, locus YGL167C, strain pmr1, active compounds read low 0.995 | S. cerevisiae deletion strains, locus YGL173C, strain kem1, active compounds read low 1 | S. cerevisiae deletion strains, locus YGL227W, strain vid30, active compounds read low 1 | S. cerevisiae deletion strains, locus YGL240W, strain doc1, active compounds read low 0.964 | S. cerevisiae deletion strains, locus YGL248W, strain PDE1, active compounds read low 1.02 | S. cerevisiae deletion strains, locus YGL253W, strain hxk2, active compounds read low 1.02 | S. cerevisiae deletion strains, locus YGR135W, strain pre9, active compounds read low 1.02 | S. cerevisiae deletion strains, locus YGR252W, strain gcn5, active compounds read low 0.999 | S. cerevisiae deletion strains, locus YHR013C, strain ard1, active compounds read low 1.02 | S. cerevisiae deletion strains, locus YHR027C, strain rpn1, active compounds read low 1.01 | S. cerevisiae deletion strains, locus YHR030C, strain SLT2, active compounds read low 1.01 | S. cerevisiae deletion strains, locus YHR079C, strain IRE1 (second series), active compounds read low 1.03 | S. cerevisiae deletion strains, locus YHR094C, strain hxt1, active compounds read low 1.01 | S. cerevisiae deletion strains, locus YHR129C, strain ARP1, active compounds read low 1.01 | S. cerevisiae deletion strains, locus YHR142W, strain chs7, active compounds read low 1.02 | S. cerevisiae deletion strains, locus YHR200W, strain rpn10, active compounds read low 1.02 | S. cerevisiae deletion strains, locus YIL066C, strain RNR3, active compounds read low 1.02 | S. cerevisiae deletion strains, locus YIL073C, strain SPO22, active compounds read low 1.07 | S. cerevisiae deletion strains, locus YIL125W, strain kgd1, active compounds read low 1.02 | S. cerevisiae deletion strains, locus YIR030C, strain dcg1, active compounds read low 1.01 | S. cerevisiae deletion strains, locus YJL092W, strain hpr5, active compounds read low 1.02 | S. cerevisiae deletion strains, locus YJL095W, strain BCK1 (second series), active compounds read low 1.01 | S. cerevisiae deletion strains, locus YJL095W, strain BCK1, active compounds read low 1.01 | S. cerevisiae deletion strains, locus YJL115W, strain asf1, active compounds read low 0.991 | S. cerevisiae deletion strains, locus YJL129C, strain trk1, active compounds read low 1 | S. cerevisiae deletion strains, locus YJL134W, strain LCB3, active compounds read low 1.01 | S. cerevisiae deletion strains, locus YJL154C, strain vps35, active compounds read low 1.01 | S. cerevisiae deletion strains, locus YJL164C, strain tpk1, active compounds read low 1 | S. cerevisiae deletion strains, locus YJL166W, strain qcr8, active compounds read low 0.985 | S. cerevisiae deletion strains, locus YJL168C, strain set2, active compounds read low 1.01 | S. cerevisiae deletion strains, locus YJL187C, strain SWE1 (second series), active compounds read low 1.03 | S. cerevisiae deletion strains, locus YJR043C, strain POL32, active compounds read low 1 | S. cerevisiae deletion strains, locus YKL009W, strain mrt4, active compounds read low 1.04 | S. cerevisiae deletion strains, locus YKL068W, active compounds read low 1.01 | S. cerevisiae deletion strains, locus YKL085W, strain MDH1 (second series), active compounds read low 1 | S. cerevisiae deletion strains, locus YKL085W, strain MDH1, active compounds read low 1 | S. cerevisiae deletion strains, locus YKL160W, strain elf1, active compounds read low 0.998 | S. cerevisiae deletion strains, locus YKR001C, strain vps1, active compounds read low 1.01 | S. cerevisiae deletion strains, locus YKR026C, strain gcn3, active compounds read low 0.991 | S. cerevisiae deletion strains, locus YKR091W, strain srl3, active compounds read low 1.01 | S. cerevisiae deletion strains, locus YLL001W, strain dnm1, active compounds read low 0.994 | S. cerevisiae deletion strains, locus YLL026W, active compounds read low 1.01 | S. cerevisiae deletion strains, locus YLL041C, strain sdh2, active compounds read low 1.01 | S. cerevisiae deletion strains, locus YLR027C, strain aat2, active compounds read low 1.01 | S. cerevisiae deletion strains, locus YLR039C, strain RIC1, active compounds read low 1.02 | S. cerevisiae deletion strains, locus YLR058C, strain SHM2, active compounds read low 1.02 | S. cerevisiae deletion strains, locus YLR102C, strain apc9, active compounds read low 1.02 | S. cerevisiae deletion strains, locus YLR221C, strain rsa3, active compounds read low 1 | S. cerevisiae deletion strains, locus YLR258W, strain gsy2, active compounds read low 1.01 | S. cerevisiae deletion strains, locus YLR262C, strain YPT6 (second series), active compounds read low 1 | S. cerevisiae deletion strains, locus YLR262C, strain YPT6, active compounds read low 1.08 | S. cerevisiae deletion strains, locus YLR268W, strain sec22, active compounds read low 1.02 | S. cerevisiae deletion strains, locus YLR320W, strain mms22, active compounds read low 1.01 | S. cerevisiae deletion strains, locus YLR330W, strain CHS5, active compounds read low 1.01 | S. cerevisiae deletion strains, locus YLR342W, strain FKS1 (second series), active compounds read low 0.995 | S. cerevisiae deletion strains, locus YLR342W, strain FKS1, active compounds read low 1.01 | S. cerevisiae deletion strains, locus YLR357W, strain rsc2, active compounds read low 0.989 | S. cerevisiae deletion strains, locus YLR370C, strain arc18, active compounds read low 1.01 | S. cerevisiae deletion strains, locus YLR371W, strain rom2, active compounds read low 1.03 | S. cerevisiae deletion strains, locus YLR384C, strain iki3, active compounds read low 1.01 | S. cerevisiae deletion strains, locus YLR418C, strain cdc73, active compounds read low 1.05 | S. cerevisiae deletion strains, locus YML016C, strain PPZ1, active compounds read low 1.01 | S. cerevisiae deletion strains, locus YML032C, strain rad52, active compounds read low 1.01 | S. cerevisiae deletion strains, locus YML120C, strain ndi1, active compounds read low 0.999 | S. cerevisiae deletion strains, locus YML124C, strain tub3, active compounds read low 1.04 | S. cerevisiae deletion strains, locus YMR058W, strain fet3, active compounds read low 0.998 | S. cerevisiae deletion strains, locus YMR078C, strain ctf18, active compounds read low 1.03 | S. cerevisiae deletion strains, locus YMR125W, strain sto1, active compounds read low 1.01 | S. cerevisiae deletion strains, locus YMR129W, active compounds read low 0.984 | S. cerevisiae deletion strains, locus YMR205C, strain PFK2, active compounds read low 0.995 | S. cerevisiae deletion strains, locus YMR223W, strain ubp8, active compounds read low 1.02 | S. cerevisiae deletion strains, locus YMR231W, strain pep5, active compounds read low 1 | S. cerevisiae deletion strains, locus YMR263W, strain SAP30, active compounds read low 1.01 | S. cerevisiae deletion strains, locus YMR307W, strain GAS1, active compounds read low 1.04 | S. cerevisiae deletion strains, locus YNL067W, strain RPL9B, active compounds read low 1.03 | S. cerevisiae deletion strains, locus YNL071W, strain lat1, active compounds read low 1.02 | S. cerevisiae deletion strains, locus YNL128W, strain TEP1, active compounds read low 1.03 | S. cerevisiae deletion strains, locus YNL153C, strain GIM3, active compounds read low 1.02 | S. cerevisiae deletion strains, locus YNL209W, strain ssb2, active compounds read low 1 | S. cerevisiae deletion strains, locus YNL233W, strain BNI4, active compounds read low 1.01 | S. cerevisiae deletion strains, locus YNL248C, strain rpa49, active compounds read low 1.08 | S. cerevisiae deletion strains, locus YNL250W, strain rad50, active compounds read low 1.01 | S. cerevisiae deletion strains, locus YNL271C, strain bni1, active compounds read low 1.03 | S. cerevisiae deletion strains, locus YNL298W, strain CLA4, active compounds read low 1.02 | S. cerevisiae deletion strains, locus YNL307C, strain MCK1, active compounds read low 1.02 | S. cerevisiae deletion strains, locus YNL322C, strain KRE1 (second series), active compounds read low 0.999 | S. cerevisiae deletion strains, locus YNR049C, strain mso1, active compounds read low 1 | S. cerevisiae deletion strains, locus YNR052C, strain pop2, active compounds read low 1.03 | S. cerevisiae deletion strains, locus YOL006C, strain TOP1, active compounds read low 0.995 | S. cerevisiae deletion strains, locus YOL012C, strain htz1 0.978 | S. cerevisiae deletion strains, locus YOL147C, strain pex11, active compounds read low 1.02 | S. cerevisiae deletion strains, locus YOR001W, strain rrp6, active compounds read low 1.02 | S. cerevisiae deletion strains, locus YOR061W, strain CKA2, active compounds read low 1.02 | S. cerevisiae deletion strains, locus YOR069W, strain VPS5, active compounds read low 1.01 | S. cerevisiae deletion strains, locus YOR070C, strain gyp1, active compounds read low 1 | S. cerevisiae deletion strains, locus YOR080W, strain dia2, active compounds read low 0.984 | S. cerevisiae deletion strains, locus YOR083W, strain WHI5, active compounds read low 1 | S. cerevisiae deletion strains, locus YOR106W, strain vam3, active compounds read low 1.02 | S. cerevisiae deletion strains, locus YOR136W, strain idh2, active compounds read low 1.03 | S. cerevisiae deletion strains, locus YOR144C, strain elg1, active compounds read low 1.03 | S. cerevisiae deletion strains, locus YOR184W, strain ser1, active compounds read low 1.01 | S. cerevisiae deletion strains, locus YOR265W, strain rbl2, active compounds read low 1 | S. cerevisiae deletion strains, locus YOR270C, strain vph1, active compounds read low 1.04 | S. cerevisiae deletion strains, locus YOR290C, strain snf2, active compounds read low 0.994 | S. cerevisiae deletion strains, locus YOR316C, strain cot1, active compounds read low 1.02 | S. cerevisiae deletion strains, locus YPL051W, strain arl3, active compounds read low 1.01 | S. cerevisiae deletion strains, locus YPL078C, strain atp4, active compounds read low 0.992 | S. cerevisiae deletion strains, locus YPL106C, strain sse1, active compounds read low 0.988 | S. cerevisiae deletion strains, locus YPL240C, strain hsp82, active compounds read low 0.999 | S. cerevisiae deletion strains, locus YPR119W, strain clb2, active compounds read low 1.02 | S. cerevisiae deletion strains, locus YPR141C, strain kar3, active compounds read low 1.03 | S. cerevisiae deletion strains, locus YPR163C, strain tif3, active compounds read low 1.03 | S. cerevisiae deletion strains, locus YPR167C, strain met16, active compounds read low 1.06 | S. cerevisiae deletion strains, strain wtn01, active compounds read low 1.01 | S. cerevisiae strains, strain wild type, active compounds read low 1.01
